Drawing on PubChem BioAssay (NCATS), this text covers Potency, outcome and activity, negative = cell killing for six compounds.

“And” between values parts separate entries of the source, which are not always exact repeats. Equal values may be shown once. Inconclusive results are not listed. A structure can be active in one record and inactive in another. Unmarked numbers belong to inactive results. The source made the active and inactive calls. Calls come from the whole dose curve; as a rule, active = well fitted curve in the direction sought with a large enough effect; inconclusive = small, poorly fitted or top-dose-only effect, or another doubt; inactive = no such curve, though single readings can be large; an effect the other way counts as inactive or inconclusive.

Assay [1] has as its system MKL-2. Put plainly: qHTS assay to identify novel small-molecules to repurpose for Merkel cell carcinoma treatment (AID 1296009). Note: nearly all actives have a fitted effect of over 60% in size. The note with it: MCC and control cell lines, CellTiter-Glo viability, 72 h; series mostly up to 46 µM. The procedure, abridged:
(§1)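 Cells were treated for 72 hr at 37 degree celsius with compounds in 8- or 11-point dose response. Viability was read by CellTiter-Glo luminescence, normalized to no-cell (cytotoxicity) and DMSO controls.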
On the technique in general: In qHTS, concentration-response curves come from the screen itself.

Assay [2] deals with NIH3T3. Described as above. The note with it: MCC and control cell lines, CellTiter-Glo viability, 72 h; series mostly up to 44.8 µM. The procedure, abridged: as §1
Assay [3] deals with UISO. The description is as above. Particulars: MCC and control cell lines, CellTiter-Glo viability, 72 h; series mostly up to 46 µM. Summed up: as §1
(In general: In ATP-based viability assays light output follows the ATP content of the culture.)

Assay [4] has as its system WaGa. The description is as above. Particulars: MCC and control cell lines, CellTiter-Glo viability, 72 h; series mostly up to 46 µM. Summed up:
as §1

Assay [5] concerns C33A. Put plainly: Primary qHTS to identify gynecologic anti-cancer compounds using libraries of approved drugs and bioactive compounds (AID 1345084). Note: nearly all actives have a fitted effect of over 55% in size. Note: potency is the fitted concentration of half-maximal effect. Particulars: Gynecologic cancer cell panel viability, ATPlite luminescence, 48 h; series mostly up to 57.5 µM. Summed up: (§2)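 Luminescence from the ATPlite ATP-monitoring reagent indicates viable cell number; lower signal means cytotoxicity. Cells received compound 16 h after seeding and were exposed for 48 h across five concentrations.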

Assay [6] deals with CASKI. The description is as above. The note with it: Gynecologic cancer cell panel viability, ATPlite luminescence, 48 h; series mostly up to 57.5 µM. The procedure, abridged:
as §2

Assay [7] relates to Es-2. Described as above. Particulars: Gynecologic cancer cell panel viability, ATPlite luminescence, 48 h; series mostly up to 57.5 µM. Summed up: as §2
The subject of assay [8] is HeLa. The assay is described as above. The note with it: Gynecologic cancer cell panel viability, ATPlite luminescence, 48 h; series mostly up to 57.5 µM. Summed up:
as §2

The subject of assay [9] is Hek293T. Described as above. The note with it: Gynecologic cancer cell panel viability, ATPlite luminescence, 48 h, control line for the selectivity index; series mostly up to 57.5 µM. Summed up:
as §2

Assay [10] deals with JEG-3. The assay is described as above. The note with it: Gynecologic cancer cell panel viability, ATPlite luminescence, 48 h; series mostly up to 57.5 µM. The procedure, abridged:
as §2

Assay [11] deals with OV90. The assay is described as above. Particulars: Gynecologic cancer cell panel viability, ATPlite luminescence, 48 h; series mostly up to 57.5 µM. Summed up: as §2
The test system of assay [12] is PA-1. The assay is described as above. The note with it: Gynecologic cancer cell panel viability, ATPlite luminescence, 48 h; series mostly up to 57.5 µM. The procedure, abridged: as §2
Assay [13] concerns SKOV3. The description is as above. Particulars: Gynecologic cancer cell panel viability, ATPlite luminescence, 48 h; series mostly up to 57.5 µM. Summed up:
as §2

Assay [14] deals with Tov-21-G. The assay is described as above. Particulars: Gynecologic cancer cell panel viability, ATPlite luminescence, 48 h; series mostly up to 57.5 µM. Summed up:
as §2

Assay [15] relates to Tov112D. The description is as above. Particulars: Gynecologic cancer cell panel viability, ATPlite luminescence, 48 h; series mostly up to 57.5 µM. The procedure, abridged: as §2
Assay [16] is described as follows: Drug repurposing screens with cells derived from glioblastoma tumor samples (AID 1345199). Note: nearly all actives have a fitted effect of over 40% in size. Note: potency is the fitted concentration of half-maximal effect. The note with it: GBM patient neurospheres viability, ATP luminescence, 48 h. Summed up: (§3)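 Four patient lines of CD133+ GBM neurospheres were screened at several concentrations; hits were retested in those lines plus three slower-growing GBM lines, using 48-hour treatment and ATP-based viability.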

Assay [17] concerns astro. The description is as above. The note with it: viability, ATP luminescence, 48 h; series mostly up to 45.9 µM. The procedure, abridged:
as §3

In assay [18] the test system is CAOV3. Put plainly: Primary qHTS to identify gynecologic anti-cancer compounds using libraries of approved drugs and bioactive compounds (AID 1345084). Note: nearly all actives have a fitted effect of over 55% in size. Note: potency is the fitted concentration of half-maximal effect. The note with it: Gynecologic cancer cell panel viability, ATPlite luminescence, 48 h; series mostly up to 57.5 µM. Summed up: as §2
Where [19] appears, read: at 45.9 µM (top of the series), tumour line B.
Setting [20] is: at 45.9 µM (top of the series), tumour line D.
Where [21] appears, read: at 46 µM (top of the series), tumour line A.
Setting [22] is: at 46.1 µM (top of the series), tumour line C.
[23] abbreviates: at 20 µM (top of the series), tumour line C.
[24] abbreviates: at 21.2 µM (top of the series), tumour line B.
Setting [25] is: at 21.2 µM (top of the series), tumour line D.
% is set by controls: 0 for no effect and ±100 for the full control effect.

As to `CC1COc2c(N3CCN(C)CC3)c(F)cc3c(=O)c(C(=O)O)cn1c23` (stereo not drawn), the Potency entry in assay [1], in [3], in assay [4], in assay [5], in [6] and in [7] was “inactive” throughout. Also, the Potency entry in assay [8], in assay [9], in assay [10], in assay [11], in assay [12] and in [13] was “inactive” throughout. Also, the Potency result in [14], in assay [15] and in assay [17] was “inactive” each time. In [2], the call was inactive. The activity, negative = cell killing was -12.3% in assay [16] (setting [19]), -0.592% in assay [16] (setting [20]), -24.5% in [16] (setting [21]) and -10.7% in assay [16] (setting [22]).
For the compound `Cc1cc(C(C)(C)C)cc(C)c1CC1=NCCN1`, the Potency result in assay [1], in assay [3], in assay [4], in assay [5], in assay [18] and in [6] was “inactive” each time. Besides, the Potency entry in [10], in [14], in [15] and in assay [17] was “inactive” throughout. In addition, the outcome in assay [2] was inactive. Also, the activity, negative = cell killing in assay [16] (setting [23]) was -2.93%; in assay [16] (setting [24]), -9.52%; in assay [16] (setting [25]), -25.7%.
As to `Clc1ccc2nsnc2c1NC1=NCCN1`, the Potency result in assay [1], in assay [3], in [4], in [5], in assay [18] and in assay [6] was “inactive” throughout. For the same compound, the Potency entry in assay [7], in assay [8], in [9], in [10], in assay [11] and in assay [12] was “inactive” throughout. The Potency result in assay [13], in assay [14], in assay [15] and in [17] was “inactive” throughout. The compound was called inactive in assay [2]. The activity, negative = cell killing in [16] (setting [19]) was -9.87%; in [16] (setting [20]) it was 1.91%; in [16] (setting [22]), 8.38%.
With `CN1CCN(C2=Nc3cc(Cl)ccc3Nc3ccccc32)CC1`, the Potency entry in assay [1], in [3], in assay [4], in assay [5], in assay [6] and in assay [7] was “inactive” throughout. Besides, the Potency result in assay [8], in [9], in [10], in assay [14] and in assay [15] was “inactive” throughout. Moreover, in assay [2], the outcome was inactive. In addition, the Potency was 31.6 µM (active) in assay [13], 11.2 µM (active) in assay [16] (tumour line A) and 35.5 µM (active) in [16] (tumour line D). Moreover, the activity, negative = cell killing in assay [16] (setting [22]) was 1.71%.
In the case of `COc1cc2nc(N(C)CCCNC(=O)C3CCCO3)nc(N)c2cc1OC` (stereo not drawn), the Potency entry in [1], in assay [3], in assay [4], in assay [5], in [6] and in [7] was “inactive” in each case. Besides, the Potency result in assay [8], in assay [9], in assay [10], in [11], in [12] and in assay [13] was “inactive” throughout. The Potency result in assay [14] and in assay [15] was “inactive” throughout. Besides, in [2], the compound was called inactive. Besides, the activity, negative = cell killing in [16] (setting [23]) is -6.33%; in assay [16] (setting [24]) it was -6.29%; in assay [16] (setting [25]), 7.29%.
As for `Cc1ccccc1N1C(=O)c2cc(S(N)(=O)=O)c(Cl)cc2NC1C` (stereo not drawn), the Potency result in assay [1], in [3], in [4], in [5], in [6] and in assay [7] was “inactive” each time. The Potency result in assay [8], in [9], in assay [10], in assay [12], in assay [13] and in assay [14] was “inactive” throughout. Also, the Potency entry in [15] and in assay [17] was “inactive” throughout. Besides, in assay [2], the outcome was inactive. Also, the activity, negative = cell killing in assay [16] (setting [19]) was -0.853% and -2.25%; in assay [16] (setting [20]), 16.5% and -1.42%; in assay [16] (setting [21]), -25.2%; in assay [16] (setting [22]), -19% and -29.3%. Besides, in assay [16] (tumour line A), the Potency is 35.5 µM (active).
